Laboratory results published in PubChem BioAssay (NCATS).
Results filed as inconclusive are left out. Activity calls are given as the source filed them. Calls follow the shape of the dose curve; as a rule, active = well fitted curve in the direction sought with a large enough effect; inconclusive = small, poorly fitted or top-dose-only effect, or another doubt; inactive = no such curve, though single readings can be large; an effect the other way counts as inactive or inconclusive.

Key:
[1] = tested on: Zika virus NS2B-NS3 protease (linked construct); experiment: Primary screen NINDS Rhodamine qHTS for Zika virus inhibitors (AID 1347160); also: nearly all actives have a fitted effect of over 55% in size
Summary of the method: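 Each compound, titrated, sat 15 min with 25 nM linked protease before 1.5 microM Rhodamine110 substrate went in. Fluorescence gain over the next 15 min, in pH 8.0 Tris with Tween 20, gave Hill-fitted curves.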

[2] = biological target: Calcium and integrin-binding protein 1 (Homo sapiens) (UniProt Q99828); experiment: Primary qHTS for Identification of Calcium Integrin Binding Protein 1 (CIB1) Competitor (AID 1508620);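 also: GST tagged CIB1 binding a fluorescein labelled alphaIIb integrin peptide tracer; top concentration of the series differs between compounds; % is scaled to controls: 0 for no effect and ±100 for the full control effect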
Summary of the method: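 Fluorescence polarization competition: CIB1-GST (1 uM final) preincubated with compound 15 min at room temperature, then FITC-labeled alphaIIb peptide (100 nM final) added for another 15 min. Polarization read at Ex 480/Em 540.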

[3] = biological target: Glutathione peroxidase 1 (Homo sapiens) (UniProt P07203); experiment: Primary qHTS Assay for Inhibitors of Recombinant Selenoprotein Glutathione Peroxidase 1 (GPX1) (AID 1845191); also: nearly all actives have a fitted effect of over 65% in size
Summary of the method: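 GPX1 10 nM, GR 100 nM, GSH 1 mM, NADPH 0.5 mM, CHP 0.5 mM (final). 30-min cpd preincubation, RT. Ex340/Em450 read t=0, t=15 min.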

[4] = biological target: Luciferin 4-monooxygenase (Photinus pyralis) (UniProt P08659); experiment: Primary firefly luciferase (FLuc) qHTS assay for identification of artifact compounds. (AID 1845220); conditions: outcome: dose series up to 54.1 µM unless noted; also: nearly all actives have a fitted effect of over 60% in size
Summary of the method: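 Reaction readout was CCD-imaged luminescence, taken 5 min after adding 10 nM purified firefly enzyme to compound-treated wells holding 10 uM luciferin and ATP in pH 7.6 buffer.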

[5] = Primary fluorescence-based thiol-reactive (MSTI) qHTS assay for identification of artifact compounds. (AID 1845221); also: nearly all actives have a fitted effect of over 65% in size; also: potency is read from the fitted curve at half-maximal effect
Summary of the method: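 One-hour, room-temperature, dark incubation of compound with 4 uM MSTI in PBS (pH 7.4, 2% DMSO) precedes a fluorescence read at 525 nm excitation, 598 nm emission; Hill-equation fitting yields concentration-response values.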

[6] = tested on: Nanoluciferase (engineered Oplophorus gracilirostris luciferase); experiment: Primary Nanoluciferase (NLuc) qHTS assay for identification of artifact compounds. (AID 1845222);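 also: NLuc secreted into diluted conditioned medium of S16 cells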
Summary of the method: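 Concentration-response data were obtained by luminescence after 5 min with Nano-Glo substrate at 1:100. The enzyme was diluted S16 NLuc-expressing cell medium, preincubated with compound for 15 min at RT. Curves were fitted with a 4-parameter Hill model.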

[7] = Primary redox qHTS assay for identification of artifact compounds. (AID 1845223);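 also: 0% = DMSO and 100% = reference compound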
Summary of the method: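 Redox-cycling detection via DTT (250 uM final) oxidation coupled to Amplex Red (25 uM)/HRP (250 mU/mL) in HBSS. 15 min preincubation plus 30 min after DTT, room temperature. Ex/Em 525/598 nm; 4-parameter Hill fit against DMSO and 10 uM DA3003.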

CRL-7250 = normal cell line; experiment: Cytotoxic Profiling of Annotated Libraries Using Quantitative High-Throughput Screening (AID 1296008); conditions: Five cell lines viability, CellTiter-Glo ATP luminescence, 48-72 h; max response: stronger effect = lower value; also: nearly all actives have a fitted effect of over 60% in size; also: potency is read from the fitted curve at half-maximal effect; as to max response: % is scaled to controls: 0 for no effect and ±100 for the full control effect
Summary of the method: (§1)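 Compounds were pin-transferred onto cells and incubated 48 or 72 hr at 37 degree Celsius, 95% humidity. CellTiter-Glo was added, plates sat 10 min at room temperature, then ATP-coupled luminescence was imaged as the viability read-out.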

CASKI = experiment: Primary qHTS to identify gynecologic anti-cancer compounds using libraries of approved drugs and bioactive compounds (AID 1345084); conditions: Gynecologic cancer cell panel viability, ATPlite luminescence, 48 h; series mostly up to 57.5 µM; also: nearly all actives have a fitted effect of over 55% in size; also: potency is read from the fitted curve at half-maximal effect
Summary of the method: (§2)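 In this quantitative HTS, cell killing is estimated from loss of ATP-dependent luciferase light. Cells see five compound concentrations over a 48 h exposure.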

JEG-3 = experiment: as above; conditions: Gynecologic cancer cell panel viability, ATPlite luminescence, 48 h; series mostly up to 57.5 µM
Summary of the method: as §2

[8] = biological target: Phospholipid hydroperoxide glutathione peroxidase GPX4 (Homo sapiens) (UniProt P36969); experiment: Primary qHTS Assay for Inhibitors of Recombinant Selenoprotein Glutathione Peroxidase 4 (GPX4) (AID 1845192); also: % is scaled to controls: 0 for no effect and ±100 for the full control effect; nearly all actives have a fitted effect of over 65% in size
Summary of the method: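 qHTS, GR-coupled: GPX4 200 nM + cpd 30 min RT → GSH 1 mM, NADPH 0.5 mM, GR 100 nM → CHP 0.5 mM start; fluor 340/450 at t0 and t15 min; no-enzyme wells as control.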

CAOV3 = experiment: Primary qHTS to identify gynecologic anti-cancer compounds using libraries of approved drugs and bioactive compounds (AID 1345084); conditions: Gynecologic cancer cell panel viability, ATPlite luminescence, 48 h; series mostly up to 57.5 µM; also: nearly all actives have a fitted effect of over 55% in size; also: potency is read from the fitted curve at half-maximal effect
Summary of the method: as §2

Es-2 = experiment: as above; conditions: Gynecologic cancer cell panel viability, ATPlite luminescence, 48 h; series mostly up to 57.5 µM
Summary of the method: as §2

Hek293T = experiment: as above; conditions: Gynecologic cancer cell panel viability, ATPlite luminescence, 48 h, control line for the selectivity index; series mostly up to 57.5 µM
Summary of the method: as §2

OV90 = experiment: as above; conditions: Gynecologic cancer cell panel viability, ATPlite luminescence, 48 h; series mostly up to 57.5 µM
Summary of the method: as §2

PA-1 = experiment: as above; conditions: Gynecologic cancer cell panel viability, ATPlite luminescence, 48 h; series mostly up to 57.5 µM
Summary of the method: as §2

Tov-21-G = experiment: as above; conditions: Gynecologic cancer cell panel viability, ATPlite luminescence, 48 h; series mostly up to 57.5 µM
Summary of the method: as §2

Tov112D = experiment: as above; conditions: Gynecologic cancer cell panel viability, ATPlite luminescence, 48 h; series mostly up to 57.5 µM
Summary of the method: as §2

NIH3T3 = experiment: Cytotoxic Profiling of Annotated Libraries Using Quantitative High-Throughput Screening (AID 1296008); conditions: Five cell lines viability, CellTiter-Glo ATP luminescence, 48-72 h; max response: stronger effect = lower value; also: nearly all actives have a fitted effect of over 60% in size; also: potency is read from the fitted curve at half-maximal effect; as to max response: % is scaled to controls: 0 for no effect and ±100 for the full control effect
Summary of the method: as §1

C33A = experiment: Primary qHTS to identify gynecologic anti-cancer compounds using libraries of approved drugs and bioactive compounds (AID 1345084); conditions: Gynecologic cancer cell panel viability, ATPlite luminescence, 48 h; series mostly up to 57.5 µM; also: nearly all actives have a fitted effect of over 55% in size; also: potency is read from the fitted curve at half-maximal effect
Summary of the method: as §2

Sequence of Calcium and integrin-binding protein 1 (Homo sapiens) (Q99828 whole entry, looked up): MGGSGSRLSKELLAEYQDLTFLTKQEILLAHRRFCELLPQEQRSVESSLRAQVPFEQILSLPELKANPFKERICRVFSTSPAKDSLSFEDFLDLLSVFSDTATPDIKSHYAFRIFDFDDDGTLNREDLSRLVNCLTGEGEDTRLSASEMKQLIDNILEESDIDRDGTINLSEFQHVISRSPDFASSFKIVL
Sequence of Glutathione peroxidase 1 (Homo sapiens) (P07203 whole entry, looked up): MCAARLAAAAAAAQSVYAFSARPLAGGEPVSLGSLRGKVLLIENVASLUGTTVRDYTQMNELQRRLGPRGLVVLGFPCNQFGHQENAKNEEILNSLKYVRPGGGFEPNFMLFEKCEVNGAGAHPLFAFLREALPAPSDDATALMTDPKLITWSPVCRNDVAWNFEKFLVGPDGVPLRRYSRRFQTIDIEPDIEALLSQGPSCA
Sequence of Phospholipid hydroperoxide glutathione peroxidase GPX4 (Homo sapiens) (P36969 whole entry, looked up): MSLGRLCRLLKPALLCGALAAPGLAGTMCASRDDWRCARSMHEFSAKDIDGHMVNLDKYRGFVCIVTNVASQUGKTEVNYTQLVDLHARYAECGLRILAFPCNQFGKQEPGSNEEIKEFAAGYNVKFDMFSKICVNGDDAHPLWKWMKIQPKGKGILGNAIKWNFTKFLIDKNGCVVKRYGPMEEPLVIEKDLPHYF

CC[C@@H](C)[C@H]1C(=O)O[C@H](C(C)C)C(=O)N(C)[C@@H](C(C)C)C(=O)O[C@H](C(C)C)C(=O)N(C)[C@@H](C(C)C)C(=O)O[C@H](C(C)C)C(=O)N1C
active: Potency (CRL-7250) 3850 nM
inactive: Potency [1] | Potency [2] | Potency [3] | outcome [4] | Potency [5] | Potency [6] | Potency [7] | Potency (CASKI) | Potency (JEG-3)

CCOC(=O)c1ccc(-c2ccc(OC(=O)N(C)Cc3cccc(-c4ccncc4)c3)cc2)cc1
inactive: Potency [1] | Potency [2] | Potency [3] | Potency [8] | outcome [4] | Potency [5] | Potency [6] | Potency [7] | Potency (CAOV3) | Potency (CASKI) | Potency (Es-2) | Potency (Hek293T) | Potency (JEG-3) | Potency (OV90) | Potency (PA-1) | Potency (Tov-21-G) | Potency (Tov112D)

CC(=O)NCCCOc1ccc(C(=O)N2CCC(N3C(=O)CCc4ccccc43)CC2)cc1
inactive: Potency [1] | Potency [3] | Potency [8] | outcome [4] | Potency [5] | Potency [6] | Potency [7] | max response (CRL-7250) 0.176% | max response (NIH3T3) -14% | Potency (C33A) | Potency (CASKI) | Potency (Es-2) | Potency (Hek293T) | Potency (JEG-3) | Potency (OV90) | Potency (PA-1) | Potency (Tov-21-G) | Potency (Tov112D)

CC[C@@H]1C[C@H]2CC[C@H](O2)[C@H](C)C(=O)O[C@@H](C)C[C@@H]2CC[C@@H](O2)[C@@H](C)C(=O)O[C@H](C)C[C@H]2CC[C@H](O2)[C@H](C)C(=O)O[C@@H](C)C[C@@H]2CC[C@@H](O2)[C@@H](C)C(=O)O1
inactive: Potency [1] | Potency [2] | Potency [3] | outcome [4] inactive [at 25.7 µM] | Potency [6] | Potency [7] | Potency (JEG-3)
active: Potency (CRL-7250) 432 nM | Potency (NIH3T3) 86.2 nM | Potency (CAOV3) 562 nM | Potency (CASKI) 501 nM | Potency (Es-2) 708 nM | Potency (Hek293T) 282 nM | Potency (OV90) 447 nM | Potency (PA-1) 398 nM

C=C1C(=O)O[C@@H]2[C@H]3C(=C)[C@@H](O)C[C@H]3C(=C)C[C@@H](O)[C@@H]12
active: Potency [5] 5320 nM
inactive: Potency [2] | Potency [3] | Potency [8] | outcome [4] | Potency [6] | Potency [7] | max response (CRL-7250) -8.41% | Potency (C33A) | Potency (CAOV3) | Potency (CASKI) | Potency (Es-2) | Potency (Hek293T) | Potency (JEG-3) | Potency (OV90) | Potency (PA-1) | Potency (Tov112D)

COc1ccc(CCNCc2ccc(OC)c3ccccc23)cc1
inactive: Potency [1] | Potency [2] | Potency [3] | outcome [4] | Potency [5] | Potency [6] | Potency [7] | max response (CRL-7250) -2.06% | max response (NIH3T3) -21.8% | Potency (C33A) | Potency (CAOV3) | Potency (CASKI) | Potency (Es-2) | Potency (Hek293T) | Potency (OV90) | Potency (PA-1) | Potency (Tov-21-G) | Potency (Tov112D)

C[C@@H](CN1CCC2(CC1)C(=O)NCN2c1cccc(F)c1)NC(=O)c1ccc(Br)cc1
inactive: Potency [1] | Potency [2] | Potency [3] | Potency [8] | outcome [4] | Potency [5] | Potency [6] | Potency [7] | outcome (CRL-7250) | Potency (C33A) | Potency (CAOV3) | Potency (Es-2) | Potency (JEG-3) | Potency (OV90) | Potency (PA-1) | Potency (Tov-21-G)

COc1cc2c(cc1O)C1(C)CCC(O)C(C)(C)C1CC2=O (configuration not stated)
inactive: Potency [1] | Potency [2] | Potency [3] | Potency [8] | outcome [4] | Potency [6] | Potency [7] | outcome (NIH3T3) | Potency (C33A) | Potency (CAOV3) | Potency (CASKI) | Potency (Es-2) | Potency (Hek293T) | Potency (JEG-3) | Potency (OV90) | Potency (PA-1) | Potency (Tov-21-G) | Potency (Tov112D)

C/C=C(\C)C(O)C(C)/C=C(C)/C=C/C/C(C)=C/Cc1nc(OC)c(OC)c(O[C@@H]2O[C@@H](C)[C@H](O)[C@@H](O)[C@H]2O)c1C (some centres not stated)
active: Potency (CRL-7250) 796 nM | Potency (CASKI) 3980 nM
inactive: Potency [1] | Potency [2] | Potency [3] | Potency [8] | outcome [4] | Potency [5] | Potency [6] | Potency (OV90) | Potency (Tov112D)

O=C1CN=C(c2cccc(Br)c2)c2oc3ccccc3c2N1
inactive: Potency [1] | Potency [2] | Potency [3] | Potency [8] | outcome [4] | Potency [5] | Potency [6] | Potency [7] | outcome (CRL-7250) | Potency (C33A) | Potency (CAOV3) | Potency (CASKI) | Potency (Es-2) | Potency (OV90) | Potency (Tov-21-G)

C=C[C@H]1CN2CCC1C[C@H]2[C@H](O)c1ccnc2ccccc12 (some centres not stated)
inactive: Potency [1] | Potency [2] | Potency [8] | outcome [4] | Potency [5] | Potency [6] | Potency [7] | max response (CRL-7250) -4.97% | max response (NIH3T3) -5.71% | Potency (C33A) | Potency (CAOV3) | Potency (CASKI) | Potency (Es-2) | Potency (Hek293T) | Potency (JEG-3) | Potency (OV90) | Potency (PA-1) | Potency (Tov-21-G) | Potency (Tov112D)

O=C1CN=C(c2ccccc2Cl)c2cc(Br)ccc2N1
inactive: Potency [1] | Potency [2] | Potency [3] | Potency [8] | outcome [4] | Potency [5] | Potency [6] | Potency [7] | max response (CRL-7250) -11.2% | outcome (NIH3T3) | Potency (C33A) | Potency (CAOV3) | Potency (CASKI) | Potency (Es-2) | Potency (Hek293T) | Potency (JEG-3) | Potency (OV90) | Potency (PA-1) | Potency (Tov-21-G) | Potency (Tov112D)

C[C@H]1CCC[C@H](O)CCC/C=C/c2cc(O)cc(O)c2C(=O)O1
inactive: Potency [1] | Potency [2] | Potency [3] | outcome [4] | Potency [5] | Potency [6] | Potency [7] | outcome (CRL-7250) | outcome (NIH3T3) | Potency (C33A) | Potency (CAOV3) | Potency (CASKI) | Potency (Es-2) | Potency (Hek293T) | Potency (JEG-3) | Potency (OV90) | Potency (PA-1) | Potency (Tov-21-G) | Potency (Tov112D)

C=C1CC[C@H]2[C@@H](/C=C(\C)C(=O)[C@@]3(OC(C)=O)C[C@H](C)[C@H](OC(=O)c4ccccc4)[C@@H]3[C@H]1OC(C)=O)C2(C)C
inactive: Potency [1] | Potency [2] | Potency [3] | outcome [4] | Potency [5] | Potency [6] | Potency [7] | max response (CRL-7250) 1.55% | max response (NIH3T3) -4.22% | Potency (C33A) | Potency (CAOV3) | Potency (CASKI) | Potency (Es-2) | Potency (Hek293T) | Potency (JEG-3) | Potency (OV90) | Potency (PA-1) | Potency (Tov-21-G) | Potency (Tov112D)
